Consider one sequence from paper PMC7862700, “An all-to-all approach to the identification of sequence-specific readers for epigenetic DNA modifications on cytosine”.

Common to all, as to assay: DAPPL (digital affinity profiling via proximity ligation, sequencing); 10 mM Tris-HCl pH 7.5, 50 mM NaCl, 1 mM DTT, 4% glycerol, room temperature, 30 min; GST-TFs on glutathione beads, 16-mer random dsDNA library, 0.1% formaldehyde crosslink after washing; high values mean tight binding
Holding throughout (details): protein: recombinant; tags: N-terminal GST; dsDNA, one strand shown

The target in one assay is T1, GABPA (Homo sapiens, UniProt Q06546 1-454).
T1 sequence: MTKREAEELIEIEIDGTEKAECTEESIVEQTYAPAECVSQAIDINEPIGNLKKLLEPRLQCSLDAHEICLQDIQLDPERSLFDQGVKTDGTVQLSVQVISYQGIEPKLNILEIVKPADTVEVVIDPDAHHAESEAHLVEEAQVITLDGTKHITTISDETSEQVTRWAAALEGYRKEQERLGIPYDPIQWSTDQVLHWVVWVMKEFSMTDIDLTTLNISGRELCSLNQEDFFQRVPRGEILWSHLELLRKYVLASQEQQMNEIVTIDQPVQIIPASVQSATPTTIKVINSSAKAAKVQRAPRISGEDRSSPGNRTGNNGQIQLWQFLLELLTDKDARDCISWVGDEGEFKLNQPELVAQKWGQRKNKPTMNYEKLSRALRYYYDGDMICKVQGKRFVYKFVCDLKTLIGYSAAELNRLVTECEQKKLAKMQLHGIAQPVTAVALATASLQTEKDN
In outline:
(§1)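 Beads coated with glutathione captured GST-fused human transcription factors that had been expressed in yeast, and the factors were then given DNA barcodes and pooled with a tag-only sample. The pools were incubated with 200 nmole of a random double-stranded 16-mer DNA library in Tris/NaCl/DTT/glycerol buffer for 30 min at room temperature, washed, crosslinked with 0.1% formaldehyde and proximity-ligated with BsaI/T4 ligase at 37 °C for 1 h. PCR amplification and Illumina NextSeq500 sequencing came last. Binding signal is each hexamer's read frequency for a factor divided by its frequency for the tag-only sample.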

The next assay deals with ELF1 (Homo sapiens, UniProt P32519 1-619). In outline: as §1
The target of the next assay is SPIB (Homo sapiens, UniProt Q01892 1-262). In outline: as §1
A further assay addresses T2, FEV (Homo sapiens, UniProt Q99581 1-238).
T2 sequence: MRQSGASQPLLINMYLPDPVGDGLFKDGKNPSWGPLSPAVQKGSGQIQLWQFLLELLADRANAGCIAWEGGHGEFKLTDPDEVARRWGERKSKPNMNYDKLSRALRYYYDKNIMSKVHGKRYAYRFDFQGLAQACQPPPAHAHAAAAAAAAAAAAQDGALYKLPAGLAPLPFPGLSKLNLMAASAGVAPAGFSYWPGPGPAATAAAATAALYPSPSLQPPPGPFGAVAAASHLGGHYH
In outline:
as §1

A further assay deals with ETV5 (Homo sapiens, UniProt P41161 1-510). The gist of the method: as §1
A further assay addresses ELF4 (Homo sapiens, UniProt Q99607 1-663). The gist of the method: as §1
Another assay concerns the target T3, ELK4 (Homo sapiens, UniProt P28324-2 1-405).
T3 sequence: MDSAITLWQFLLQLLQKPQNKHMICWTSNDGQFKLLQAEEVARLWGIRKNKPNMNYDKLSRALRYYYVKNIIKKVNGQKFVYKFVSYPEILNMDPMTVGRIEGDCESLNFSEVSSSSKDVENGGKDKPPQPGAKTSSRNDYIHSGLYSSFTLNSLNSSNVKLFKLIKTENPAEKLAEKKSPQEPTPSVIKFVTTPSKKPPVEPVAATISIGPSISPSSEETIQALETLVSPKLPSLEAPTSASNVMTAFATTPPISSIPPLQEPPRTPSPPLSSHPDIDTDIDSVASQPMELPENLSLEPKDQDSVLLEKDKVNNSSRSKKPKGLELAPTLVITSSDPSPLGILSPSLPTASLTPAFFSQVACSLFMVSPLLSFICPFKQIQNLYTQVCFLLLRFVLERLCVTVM
The gist of the method:
as §1

The target in a further assay is T4, ETV2 (Homo sapiens, UniProt O00321 1-342).
T4 sequence: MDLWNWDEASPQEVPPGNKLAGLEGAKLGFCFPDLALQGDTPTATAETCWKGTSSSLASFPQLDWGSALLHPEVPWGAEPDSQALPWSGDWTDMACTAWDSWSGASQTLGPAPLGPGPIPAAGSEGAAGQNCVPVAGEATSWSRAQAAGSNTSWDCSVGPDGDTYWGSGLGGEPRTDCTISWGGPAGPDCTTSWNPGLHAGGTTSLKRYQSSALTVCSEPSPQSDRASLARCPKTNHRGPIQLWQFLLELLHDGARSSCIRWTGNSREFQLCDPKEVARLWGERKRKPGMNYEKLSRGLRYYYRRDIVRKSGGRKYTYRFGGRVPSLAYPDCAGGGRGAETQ
The gist of the method: as §1

The target in a further assay is ETV1 (Homo sapiens, UniProt P50549 1-477). The gist of the method: as §1
The target in the next assay is T5, ERF (Homo sapiens, UniProt P50548 1-548).
T5 sequence: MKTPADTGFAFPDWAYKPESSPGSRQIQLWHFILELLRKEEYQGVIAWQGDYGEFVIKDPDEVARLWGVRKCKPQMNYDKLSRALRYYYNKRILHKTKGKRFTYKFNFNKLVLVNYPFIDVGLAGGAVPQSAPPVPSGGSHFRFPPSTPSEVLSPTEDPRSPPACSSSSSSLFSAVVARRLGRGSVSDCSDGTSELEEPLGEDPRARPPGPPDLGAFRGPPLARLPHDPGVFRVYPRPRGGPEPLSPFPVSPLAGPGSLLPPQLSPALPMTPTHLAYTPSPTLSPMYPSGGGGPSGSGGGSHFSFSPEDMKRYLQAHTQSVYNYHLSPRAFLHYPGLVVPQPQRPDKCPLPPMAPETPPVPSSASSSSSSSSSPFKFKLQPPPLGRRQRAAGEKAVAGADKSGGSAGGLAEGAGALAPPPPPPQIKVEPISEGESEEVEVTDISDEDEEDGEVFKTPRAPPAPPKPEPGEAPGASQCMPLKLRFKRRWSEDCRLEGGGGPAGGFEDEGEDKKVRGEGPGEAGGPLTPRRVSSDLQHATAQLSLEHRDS
The gist of the method:
as §1

The next assay deals with T6, ETV3L (Homo sapiens, UniProt Q6ZN32 1-361).
T6 sequence: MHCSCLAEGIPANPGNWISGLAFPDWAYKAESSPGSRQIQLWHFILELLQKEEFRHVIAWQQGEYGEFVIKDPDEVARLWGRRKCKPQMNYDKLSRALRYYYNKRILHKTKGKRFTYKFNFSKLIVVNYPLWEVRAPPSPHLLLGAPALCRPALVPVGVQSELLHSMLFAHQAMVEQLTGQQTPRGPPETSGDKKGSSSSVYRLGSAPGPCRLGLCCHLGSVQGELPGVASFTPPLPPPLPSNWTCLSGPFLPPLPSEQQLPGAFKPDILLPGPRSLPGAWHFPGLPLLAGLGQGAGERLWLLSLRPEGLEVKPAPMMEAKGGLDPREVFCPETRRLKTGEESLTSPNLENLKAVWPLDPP
In outline:
as §1

A further assay deals with T7, ETS2 (Homo sapiens, UniProt P15036 1-469).
T7 sequence: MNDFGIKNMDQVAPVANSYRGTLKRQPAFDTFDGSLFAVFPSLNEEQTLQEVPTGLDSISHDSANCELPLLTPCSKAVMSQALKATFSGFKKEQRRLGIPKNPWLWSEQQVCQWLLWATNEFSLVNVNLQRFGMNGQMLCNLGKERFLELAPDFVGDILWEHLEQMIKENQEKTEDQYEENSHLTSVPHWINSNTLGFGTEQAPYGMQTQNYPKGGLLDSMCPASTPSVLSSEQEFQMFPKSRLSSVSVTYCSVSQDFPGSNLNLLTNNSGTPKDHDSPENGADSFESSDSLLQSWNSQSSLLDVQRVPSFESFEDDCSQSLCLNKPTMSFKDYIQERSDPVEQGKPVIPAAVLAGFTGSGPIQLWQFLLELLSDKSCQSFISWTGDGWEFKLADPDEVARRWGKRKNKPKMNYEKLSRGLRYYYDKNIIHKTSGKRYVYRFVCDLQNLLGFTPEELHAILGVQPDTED
The gist of the method:
as §1

A further assay deals with T8, ETV7 (Homo sapiens, UniProt Q9Y603 1-341).
T8 sequence: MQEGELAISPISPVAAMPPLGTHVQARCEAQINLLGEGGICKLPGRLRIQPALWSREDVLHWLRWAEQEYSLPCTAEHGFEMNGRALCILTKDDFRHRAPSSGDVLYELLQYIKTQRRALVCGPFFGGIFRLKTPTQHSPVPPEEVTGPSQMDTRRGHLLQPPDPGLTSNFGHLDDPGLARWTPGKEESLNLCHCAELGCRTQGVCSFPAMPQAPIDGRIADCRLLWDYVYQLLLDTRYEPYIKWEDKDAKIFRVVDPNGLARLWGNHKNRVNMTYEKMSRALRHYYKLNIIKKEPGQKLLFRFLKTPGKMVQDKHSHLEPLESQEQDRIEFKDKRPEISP
The gist of the method: as §1

The next assay has as its target ETV6 (Homo sapiens, UniProt P41212 1-452). The gist of the method:
as §1

Chain of ETV5 (P41161 whole entry): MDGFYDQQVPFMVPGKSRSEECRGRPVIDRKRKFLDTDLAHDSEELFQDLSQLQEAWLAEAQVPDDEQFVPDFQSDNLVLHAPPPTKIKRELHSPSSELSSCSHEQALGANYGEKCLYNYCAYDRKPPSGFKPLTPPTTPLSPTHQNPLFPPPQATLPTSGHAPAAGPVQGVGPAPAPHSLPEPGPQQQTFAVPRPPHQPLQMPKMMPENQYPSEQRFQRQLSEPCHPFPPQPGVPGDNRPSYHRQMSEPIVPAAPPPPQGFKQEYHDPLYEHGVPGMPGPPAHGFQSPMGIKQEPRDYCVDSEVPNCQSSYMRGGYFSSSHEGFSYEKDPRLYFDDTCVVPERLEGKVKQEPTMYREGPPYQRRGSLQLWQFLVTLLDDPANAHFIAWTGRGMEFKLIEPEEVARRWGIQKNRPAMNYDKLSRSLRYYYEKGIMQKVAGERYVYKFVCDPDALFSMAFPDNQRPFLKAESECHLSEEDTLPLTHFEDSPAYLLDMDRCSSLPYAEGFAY
Chain of SPIB (Q01892 whole entry): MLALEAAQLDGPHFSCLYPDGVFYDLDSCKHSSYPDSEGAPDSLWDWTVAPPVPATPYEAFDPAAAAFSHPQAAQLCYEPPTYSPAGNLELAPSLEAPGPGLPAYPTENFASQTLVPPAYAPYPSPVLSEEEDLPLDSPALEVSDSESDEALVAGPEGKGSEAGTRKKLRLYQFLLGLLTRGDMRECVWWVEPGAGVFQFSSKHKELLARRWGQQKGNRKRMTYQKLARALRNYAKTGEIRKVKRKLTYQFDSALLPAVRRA
Chain of ELF4 (Q99607 whole entry): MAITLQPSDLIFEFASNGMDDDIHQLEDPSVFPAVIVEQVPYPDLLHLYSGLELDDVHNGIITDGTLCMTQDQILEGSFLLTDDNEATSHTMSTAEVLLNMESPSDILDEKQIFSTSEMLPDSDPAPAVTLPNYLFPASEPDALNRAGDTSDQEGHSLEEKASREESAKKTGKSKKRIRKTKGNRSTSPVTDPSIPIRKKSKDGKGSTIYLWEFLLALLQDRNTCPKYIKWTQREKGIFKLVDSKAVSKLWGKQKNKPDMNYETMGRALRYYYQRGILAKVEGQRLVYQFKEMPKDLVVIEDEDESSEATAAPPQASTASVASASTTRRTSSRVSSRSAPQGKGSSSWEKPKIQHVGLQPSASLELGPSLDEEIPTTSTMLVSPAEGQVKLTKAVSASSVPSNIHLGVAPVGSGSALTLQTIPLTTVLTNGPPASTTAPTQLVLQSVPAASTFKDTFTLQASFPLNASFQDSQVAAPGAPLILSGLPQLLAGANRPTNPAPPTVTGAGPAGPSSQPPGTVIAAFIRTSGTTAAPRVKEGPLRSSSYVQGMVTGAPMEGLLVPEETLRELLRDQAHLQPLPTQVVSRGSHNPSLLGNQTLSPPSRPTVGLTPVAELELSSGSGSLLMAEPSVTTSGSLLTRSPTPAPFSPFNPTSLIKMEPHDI
Chain of ETV1 (P50549 whole entry): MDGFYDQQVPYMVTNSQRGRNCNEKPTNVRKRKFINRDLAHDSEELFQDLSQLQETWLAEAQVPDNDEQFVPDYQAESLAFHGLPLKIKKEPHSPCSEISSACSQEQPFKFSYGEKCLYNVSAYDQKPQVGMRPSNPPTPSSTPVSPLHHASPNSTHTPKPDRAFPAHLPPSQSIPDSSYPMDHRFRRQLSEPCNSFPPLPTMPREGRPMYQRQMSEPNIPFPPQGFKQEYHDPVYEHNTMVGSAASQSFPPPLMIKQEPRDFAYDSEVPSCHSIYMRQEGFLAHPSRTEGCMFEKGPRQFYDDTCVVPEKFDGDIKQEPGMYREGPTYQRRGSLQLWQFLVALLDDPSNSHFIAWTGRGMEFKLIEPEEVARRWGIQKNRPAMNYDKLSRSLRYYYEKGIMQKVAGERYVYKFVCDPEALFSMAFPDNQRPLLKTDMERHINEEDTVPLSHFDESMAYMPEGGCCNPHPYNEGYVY
Chain of ETV6 (P41212 whole entry): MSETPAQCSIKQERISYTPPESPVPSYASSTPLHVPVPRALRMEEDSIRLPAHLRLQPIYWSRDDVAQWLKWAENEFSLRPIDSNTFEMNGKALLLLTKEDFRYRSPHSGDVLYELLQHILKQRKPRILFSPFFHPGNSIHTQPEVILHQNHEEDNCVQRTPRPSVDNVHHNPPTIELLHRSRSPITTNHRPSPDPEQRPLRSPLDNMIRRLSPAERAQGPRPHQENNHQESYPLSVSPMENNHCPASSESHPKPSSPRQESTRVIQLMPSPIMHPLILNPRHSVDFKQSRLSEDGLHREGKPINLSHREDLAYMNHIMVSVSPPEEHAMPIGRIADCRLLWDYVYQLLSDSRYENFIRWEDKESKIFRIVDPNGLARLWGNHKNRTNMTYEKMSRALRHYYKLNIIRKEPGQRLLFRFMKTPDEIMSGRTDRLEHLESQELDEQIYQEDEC
Chain of ELF1 (P32519 whole entry): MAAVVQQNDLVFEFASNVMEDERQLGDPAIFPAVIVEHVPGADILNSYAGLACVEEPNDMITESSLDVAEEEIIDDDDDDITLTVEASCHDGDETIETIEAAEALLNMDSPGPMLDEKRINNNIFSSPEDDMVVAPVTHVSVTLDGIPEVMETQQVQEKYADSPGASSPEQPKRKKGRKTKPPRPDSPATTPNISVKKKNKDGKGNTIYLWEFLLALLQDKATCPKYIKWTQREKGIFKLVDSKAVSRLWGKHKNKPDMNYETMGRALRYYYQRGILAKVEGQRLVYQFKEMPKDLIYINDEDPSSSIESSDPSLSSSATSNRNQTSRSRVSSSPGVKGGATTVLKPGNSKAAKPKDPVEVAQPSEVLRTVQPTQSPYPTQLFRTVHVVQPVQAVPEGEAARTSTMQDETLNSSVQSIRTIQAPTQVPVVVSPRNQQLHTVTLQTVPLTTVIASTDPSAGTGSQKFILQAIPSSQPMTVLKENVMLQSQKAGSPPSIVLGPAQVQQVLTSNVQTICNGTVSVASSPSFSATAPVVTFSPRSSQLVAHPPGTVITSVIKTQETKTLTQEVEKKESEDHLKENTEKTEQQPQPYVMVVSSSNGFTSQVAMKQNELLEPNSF

Regarding CGCACG, the binding signal was 1.02 fold enrichment (6-mer frequency, TF over GST control) with GABPA; 1.01 fold enrichment (6-mer frequency, TF over GST control) in the assay with ELF1; 1.06 fold enrichment (6-mer frequency, TF over GST control) with SPIB; 1.02 fold enrichment (6-mer frequency, TF over GST control) in the assay with FEV; 1.06 fold enrichment (6-mer frequency, TF over GST control) with ETV5; 1.04 fold enrichment (6-mer frequency, TF over GST control) with ELF4. The binding signal with ELK4 is 1.1 fold enrichment (6-mer frequency, TF over GST control); in the assay with ETV2 it was 1.09 fold enrichment (6-mer frequency, TF over GST control); with ETV1 it was 1.04 fold enrichment (6-mer frequency, TF over GST control); with ERF, 1.06 fold enrichment (6-mer frequency, TF over GST control); with ETV3L, 1.01 fold enrichment (6-mer frequency, TF over GST control); in the assay with ETS2, 1.02 fold enrichment (6-mer frequency, TF over GST control). Further, the binding signal with ETV7 is 1.06 fold enrichment (6-mer frequency, TF over GST control); in the assay with ETV6, 1.08 fold enrichment (6-mer frequency, TF over GST control).
